DRD3 antagonist = blocks the human D3 dopamine receptor; P35462; D3R cells, DiscoveRx beta-arrestin luminescence, antagonist mode; active compounds read low; max response, negative = inhibition, %; 2.5% of 360,000 active; in the data active = max response below about -50%; inconclusive = no clear call, values can overlap the other calls; also: % is scaled to controls: 0 for no effect and ±100 for the full control effect
Target sequence (P35462 whole entry, looked up): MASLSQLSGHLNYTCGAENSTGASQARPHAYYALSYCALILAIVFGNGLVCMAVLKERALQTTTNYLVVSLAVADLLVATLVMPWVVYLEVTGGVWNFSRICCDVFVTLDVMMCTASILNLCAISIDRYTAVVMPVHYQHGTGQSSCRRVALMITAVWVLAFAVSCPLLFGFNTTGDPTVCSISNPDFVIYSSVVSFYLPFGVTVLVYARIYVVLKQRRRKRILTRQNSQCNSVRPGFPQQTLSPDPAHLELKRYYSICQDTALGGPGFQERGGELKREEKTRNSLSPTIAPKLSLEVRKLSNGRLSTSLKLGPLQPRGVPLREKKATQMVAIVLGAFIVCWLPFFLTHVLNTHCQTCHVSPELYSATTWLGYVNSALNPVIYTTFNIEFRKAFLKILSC
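Cells plated overnight at 1500 cells/well, then exposed to library compounds with dopamine controls for 90 minutes at 37 degrees C. DiscoveRx reagent added for 30–60 minutes at room temperature; luminescence read, quantitative HTS format.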
DRD3 agonist = D3 dopamine receptor (human) agonism; 0.58% of 410,000 active; P35462; D3R DiscoveRx beta-arrestin cells, luminescence, 90 min; max activation, %; AID 652048; in the data active = max activation above about 30%; also: 0% is about no effect
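Agonist-mode cell screen: cells plated at 1500/well and incubated overnight at 37 °C, then exposed to library compounds for 90 min at 37 °C. Detection reagent was added for 30–60 min at room temperature, and luminescence was read.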
S2 tox = cell viability loss in ATXN counter-screen; S2 cells (HEK-293 line with an ATXN2-luciferase reporter) viability, CellTiter-Fluor protease fluorescence, 24 h; 0.49% of 400,000 active; Potency, µM (doses to about 56.7 µM), most hits filed as cytotoxic; also: potency is read from the fitted curve at half-maximal effect; nearly all actives have a fitted effect of over 40% in size
TGFb SMAD3 inh = blocks TGF-b signaling. Potency, µM (series often up to 46.1 µM), inactives show at the top dose activity, negative = inhibition, usual class: inhibitors. 1.2% of 410,000 active. HepG2 CAGA-GFP TGF-b/SMAD3 reporter, GFP fluorescence, 18 h; TGF-beta stimulated, 500 pg/mL final; also: potency is read from the fitted curve at half-maximal effect; % is scaled to controls: 0 for no effect and ±100 for the full control effect; nearly all actives have a fitted effect of over 65% in size
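TGF-beta reporter screen: HEPG2 CAGA-GFP, 1% FBS, 500 pg/mL TGF-beta final, 18 h; per-cell GFP summed per well; curves fitted and categorized by class.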
ATXN2 expr inh = ATXN2 expression inhibition; 0.72% of 360,000 active; AID 1745845; HEK-293 ATXN2-luciferase reporter, luminescence, 24 h; Potency, µM (series often up to 57 µM), without a hit: at the top dose activity change, negative = inhibition, actives largely listed as inhibitors; also: potency is read from the fitted curve at half-maximal effect; % is scaled to controls: 0 for no effect and ±100 for the full control effect; nearly all actives have a fitted effect of over 55% in size
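ATXN2-luciferase reporter cells (luciferase flanked by upstream and downstream ATXN2 gene portions) were treated 24 h at 37 °C with compounds at up to 57 uM. SteadyGlo luminescence gave expression; GF-AFC fluorescence gave viability.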
HepG2 tox-1 = HepG2 cytotoxicity, counter-screen for TGF-b inhibitors. Potency, µM (series often up to 46.1 µM), for inactives: at the top dose activity change, negative = cytotoxicity, actives largely listed as cytotoxic. 0.76% of 410,000 active. HepG2 CAGA-GFP viability, ATP luminescence, 18 h; also: potency is read from the fitted curve at half-maximal effect
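HepG2 CAGA-GFP cells (1000/well, DMEM with 1% FBS) received compound, then TGF-beta at 500 pg/mL final, and were incubated 18 hours at 37 degrees C. Viability was read by CellTiter-Glo luminescence. Media-only wells were set as complete cell-killing and DMSO as no toxicity.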
TGFb confirm = TGF-b pathway inhibition, cherry-pick retest | shares compounds with TGFb SMAD3 inh | HepG2 CAGA-GFP TGF-b reporter, GFP fluorescence, 18 h; cells stimulated with TGF-beta, 500 pg/mL | Potency, µM (titrated, usually from 46.1 µM), for inactives: top-dose activity, negative = inhibition, most hits filed as inhibitors | 63% of 1,600 active; also: potency is read from the fitted curve at half-maximal effect; % is scaled to controls: 0 for no effect and ±100 for the full control effect; nearly all actives have a fitted effect of over 65% in size
HepG2 tox-2 = counter-screen for TGF-b inhibitors: cytotoxicity in HepG2 cells. shares compounds with TGFb SMAD3 inh. HepG2 CAGA-GFP viability, ATP luminescence, 18 h; cells stimulated with TGF-beta, 500 pg/mL. Potency, µM (titrated, usually from 46.1 µM), without a hit: at the highest dose activity, negative = cytotoxicity, usual class: inhibitors. 27% of 1,600 active. AID 720535; also: potency is read from the fitted curve at half-maximal effect; % is scaled to controls: 0 for no effect and ±100 for the full control effect; nearly all actives have a fitted effect of over 70% in size
CCL64 TGFb inh = TGF-b inhibition, CCL64 orthogonal assay. shares compounds with TGFb SMAD3 inh. CCL64 CAGA-GFP reporter, TGF-b stimulated, GFP fluorescence, 18 h. Potency, µM (series often up to 46.1 µM), for inactives: at the top dose activity, negative = inhibition, most hits filed as inhibitors. 41% of 1,600 active; also: potency is read from the fitted curve at half-maximal effect; nearly all actives have a fitted effect of over 65% in size
TGFb COP inh = blocks TGF-b signaling in HepG2 COP reporter; shares compounds with TGFb SMAD3 inh; HepG2 COP-GFP TGF-b reporter, GFP fluorescence, 18 h; cells stimulated by added recombinant TGF-beta; Potency, µM (top dose mostly 46.1 µM), for inactives: top-dose activity, negative = inhibition, actives largely listed as inhibitors; 3% of 1,600 active; also: potency is read from the fitted curve at half-maximal effect; nearly all actives have a fitted effect of over 70% in size
The depositor's hits bear a star; i = inactive; u = inconclusive; x = no result given; [ ] = another dose, or the depositor's remark. Only some compounds are listed: those with a hit (about 4.7% of all), similar ones and a draw of the others. Unless noted, calls follow the shape of the dose curve; as a rule, active = well fitted curve in the direction sought with a large enough effect; inconclusive = small, poorly fitted or top-dose-only effect, or another doubt; inactive = no such curve, though single readings can be large; an effect the other way counts as inactive or inconclusive.

SMILES | DRD3 antagonist | DRD3 agonist | S2 tox | TGFb SMAD3 inh | ATXN2 expr inh | HepG2 tox-1 | TGFb confirm | HepG2 tox-2 | CCL64 TGFb inh | TGFb COP inh
CC(=O)Nc1ccc(C(=O)CSc2ncn(-c3ccccc3)n2)cc1 | 24.2 | 5.7 | i | 2.82µM* | 29.2% | -22.3% | u | -4.3% | 3.2% | -2.7%
O=C(NCCc1nnc2n1CCN(CC1CC=CCC1)CC2)c1ccc(F)cc1 (centres undefined) | x | x | i | x | x | x | x | x | x | x
O=C(N/N=C/c1cc(Cl)ccc1O)c1ccccc1Br | -2.0 | 0.1 | i | u | 3.16µM* | -29.0% | u | u | u | -1.9%
CC(C)C[C@H]1CN([C@@H](CC(C)C)CN2CCCC2CN2C(=S)NC[C@@H]2Cc2ccc(O)cc2)C(=S)N1CCc1ccccc1 (some centres undefined) | -12.5 | -6.4 | u | u | -24.0% | -1.5% | x | x | x | x
CCN1CCN(c2ccc(S(=O)(=O)N3CCCCC3)cc2NC(=O)c2ccc([N+](=O)[O-])o2)CC1 | -11.3 | -0.6 | x | 7.94µM* | u | -106.0% | 10.3µM* | 20.6µM* | 16.4µM* | u
Cc1ccc(-c2nc3cc(C)c(Br)c(C)n3c2Cc2ccccc2)cc1 | 0.0 | -4.3 | i | -0.7% | 91.4% | -19.9% | x | x | x | x
CC1CCN(C(=O)c2[nH]cnc2C(=O)NCc2ccccc2)CC1 | 3.8 | -9.2 | i | u | 10.7% | 3.0% | -7.2% | 3.8% | 1.0% | -2.0%
O=c1[nH]c2ccccc2cc1-c1nnn(-c2ccc(Cl)c(Cl)c2)n1 | 3.4 | 1.2 | i | u | -1.5% | -17.1% | -3.5% | 6.7% | 6.8% | 2.0%
CC(NC(=O)C1CCCN1S(=O)(=O)c1ccccc1)c1ccccc1 (centres undefined) | -17.6 | -1.6 | i | u | -12.6% | -28.2% | u | 7.4% | 8.8% | 0.7%
CC(=O)Nc1ccc2nc(NC(=O)c3ccc([N+](=O)[O-])o3)sc2c1 | -2.8 | -4.8 | i | 5.01µM* | 2.5% | -0.4% | 1.84µM* | 20.6µM* | u | 20.7%
COc1cc(OC)c2c(-c3cccc(-c4ccc(NC(C)=O)cc4)c3)cc(=O)oc2c1 | 0.0 | -12.7 | u | 4.47µM* | 9.5% | -12.8% | 1.64µM* | -14.0% | 2.06µM* | 13.2%
CN(C(=O)C=Cc1ccco1)c1ccccc1 | -28.1 | -4.2 | i | -5.5% | 1.0% | -55.0% | x | x | x | x
COc1ccc(-n2c(CNC(=O)c3c(-c4ccccc4)noc3C)nnc2SC)cc1 | x | x | i | x | x | x | x | x | x | x
COc1ccccc1C(=O)N1CCOc2ccc(C(C)(O)CCn3cccn3)cc2C1 (centres undefined) | x | x | i | x | x | x | x | x | x | x
CC(=O)N1CCN(c2ccc(NC(=O)c3ccc([N+](=O)[O-])o3)cc2Cl)CC1 | -18.4 | -3.2 | u | 6.31µM* | -36.3% | i | 4.61µM* | 18.4µM* | 11.6µM* | -28.1%
CCOC(=O)C1CCCN(C(=O)c2cnn(-c3nccc(-c4cc(C)sc4C)n3)c2C)C1 (centres undefined) | x | x | i | x | x | x | x | x | x | x
Oc1ccc(C[C@H]2CNC(=S)N2CC2CCCN2C[C@H](Cc2ccc(O)cc2)N2C[C@H](Cc3ccc(O)cc3)N(CC3CCCCC3)C2=S)cc1 (some centres undefined) | u | -47.6 | u | 10µM* | 0.0% | -23.3% | 5.17µM* | 11.6µM* | 5.8µM* | u
Cc1ccc(N(CC(O)Cn2c3ccccc3c3ccccc32)S(C)(=O)=O)cc1 (centres undefined) | 5.6 | 4.1 | i | u | -6.5% | -51.5% | x | x | x | x
COc1cccc(-c2cnc3c(NC=O)cc(-c4cccc(NC(C)=O)c4)cn23)c1 | 67.1 | 6.7 | i | 7.08µM* | -38.9% | -2.7% | 5.8µM* | u | 14.6µM* | 56.4%
O=C(OCc1ccc(C(=O)c2ccccc2)cc1)c1cccc(-c2nnc(-c3ccccc3)o2)c1 | -19.1 | -5.6 | i | -5.8% | u | 1.3% | x | x | x | x
Nc1nc(=S)[nH]c2n[nH]nc12 | x | x | x | 12.3% | x | 1.4% | x | x | x | x
CCOc1cccc2sc(NC(=O)CCS(=O)(=O)c3ccccc3)nc12 | 0.6 | -8.6 | i | 14.1µM* | -9.0% | -8.5% | 11.6µM* | 23.1µM* | 18.4µM* | u
CCOc1ccc(S(=O)(=O)N2CCN(C(=S)NCc3ccco3)CC2)cc1 | -19.5 | -10.7 | i | 8.91µM* | -4.0% | -22.3% | u | -0.6% | u | 2.6%
COC(=O)c1ccccc1NC(=O)[C@H]1O[C@@H]2OC(C)(C)O[C@@H]2[C@H]2OC(C)(C)O[C@H]21 | x | 7.4 | x | -8.4% | x | -1.9% | x | x | x | x
Cc1ccc(CN2CCC(CNc3ncnc4onc(-c5ccc(Cl)cc5)c34)CC2)cc1 | x | -15.3 | i | -24.2% | -2.2% | -28.5% | x | x | x | x
Cn1c(=O)n(-c2ccc(C(C)(C)C#N)cc2)c2c3cc(-c4cnc5ccccc5c4)ccc3ncc21 | x | x | x | u | u | -15.0%[92.2 µM] | x | x | x | x
O=C(C(=Cc1ccc(F)cc1)C(=O)c1ccccc1)c1ccccc1 | -61.5* | -8.0 | i | 8.91µM* | 0.0% | -16.4% | 3.66µM* | u | 13µM* | 26.9%
